Screening data as filed in PubChem.
SKKanGAS inh = blocks kanamycin growth of S. pyogenes SKKanGAS strain; BacTiter-Glo, 6 h; inhibition, % at 7.5 µM; actives 1.3% (n = 300,000);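 active means mean replicate score, as percent of positive control median, at least 50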;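 further: strain carries kanamycin resistance gene driven by streptokinase promoter and grows in 40 µg/ml kanamycin; loss of luminescence reflects streptokinase promoter inhibition or plain growth inhibition; 0% = median of DMSO wells and 100% = positive control at its reference dose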
TIM10 inh = TIM10 yeast growth inhibition | AID 463195 | S. cerevisiae TIM10 strain growth, BacTiter-Glo luminescence, 24 h | inhibition, % at 10 µM | actives 1.4% (n = 330,000);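 active means inhibition of 40% or more at the single tested concentration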;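 further: wild-type TIM10 isogenic control strain grown at permissive 25 °C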
tim10-1 inh = growth inhibitors of tim10-1 mutant yeast; inhibition, % at 20 µM; actives 2.2% (n = 330,000); S. cerevisiae tim10-1 ts strain growth, BacTiter-Glo, 24 h;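 active means inhibition of at least 40%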;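 further: mutant grown at 25 °C; 0% = DMSO wells with yeast and 100% = wells holding no yeast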
PfHsp90 yeast 2 = inhibits growth of yeast expressing Plasmodium falciparum Hsp90. actives 0.32% (n = 310,000). inhibition, % at 9.4 µM. S. cerevisiae expressing PfHsp90, BacTiter-Glo ATP, 48 h; yeast lacking PDR1 and PDR3 efflux regulators;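 active means every replicate shows inhibition above about 80%, whatever the replicate mean, limit read from the data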;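 further: 0% = DMSO neutral controls and 100% = 20 µM radicicol positive controls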
NLRP3 yeast inh = NALP3 inhibition in yeast. Yeast reconstituted NLRP3/ASC/caspase-1, beta-gal luminescence, 24 h. inhibition, % at 10 µM. actives 0.39% (n = 330,000). AID 2825;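 active means inhibition of 50% or more; inactive means inhibition below 50%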;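 further: plate controls were induced DMSO wells for no effect and uninduced yeast grown without galactose for full effect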
tim23-1 inh = inhibits growth of tim23-1 mutant yeast; S. cerevisiae tim23-1 growth, BacTiter-Glo luminescence, 24 h; inhibition, % at 20 µM; actives 1.3% (n = 330,000);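 active means growth inhibition of the mutant yeast at or above 50%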;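 further: temperature-sensitive mutant grown at 25 °C; plate controls were DMSO-treated mutant yeast for no effect and medium wells lacking yeast for full effect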
* hit, by the source's call; / = no result shown. Sampled rows, rich in hits. Any-hit rate of the full collection: about 4.5%.

SMILES | SKKanGAS inh | TIM10 inh | tim10-1 inh | PfHsp90 yeast 2 | NLRP3 yeast inh | tim23-1 inh
CSc1nc2ccc(S(N)(=O)=O)cc2s1 | 4 | -4 | 12 | -17 | 0 | 10
Cc1ccccc1S(=O)(=O)N1C[C@H]2CON(C)[C@H]2C[C@H]1c1cccc(-c2ccc(C#N)cc2)c1 | / | / | / | 4 | / | /
CC(=O)N[C@@H](CC(=O)N[C@H](CCC(=O)O)C(=O)O)C(=O)O | / | 3 | 14 | 5 | 18 | 9
C/C(=N\NC(=S)NC1CCCCC1)c1ccccc1 | 0 | -6 | 23 | -43 | 4 | 30
CSC[C@H](NC(=O)Cc1c(C)c2cc3c(C)c(C)oc3cc2oc1=O)C(=O)N[C@@H](Cc1ccccc1)C(=O)O | 14 | 11 | 20 | -20 | -3 | 5
CC(=O)c1cc(NC(=O)c2ccccc2)c(=O)oc1C | 6 | 18 | 15 | 20 | 8 | 22
CCN(CC)C(=S)NC(=O)c1ccc(Cl)cc1Cl | 2 | 2 | 21 | 2 | 15 | 38
C=CCN(c1ccccc1C(=O)O)S(=O)(=O)c1ccc(C)cc1 | -6 | 13 | -2 | 26 | 21 | 8
Cc1ccc2c(c1)COc1c3ccc(C(=O)N[C@@H](C)CO)cc3nn1-2 | -9 | 12 | 15 | 4 | 11 | 23
COC(=O)C1=C(C)N(Cc2ccccc2)C(=NCc2ccccc2)N[C@H]1c1cccc(F)c1 | 8 | 9 | 19 | -24 | 19 | 12
C=CCc1cccc(/C=N/NC(=O)C(=O)Nc2ccc(C)cc2)c1O | 70* | -20 | 1 | 0 | 13 | -5
Cc1sc2ncnc(OCC(=O)Nc3ccc4c(c3)OCCO4)c2c1C | -1 | -1 | -40 | -11 | 1 | -3
Cc1nn(-c2ccccc2)c(C)c1/C=N/NC(=O)c1cc(-c2ccc(Br)s2)[nH]n1 | 51* | -2 | 8 | / | 9 | 11
Cc1cc(Cl)ccc1C(=O)C1CCCN(C(=O)c2cnn(C(C)C)c2)C1 (stereo not given) | 4 | -2 | 21 | -42 | 7 | 15
O=C(NC(=S)N1CCN(c2nc(-c3ccccc3)cs2)CC1)c1cccnc1 | 79* | 15 | 33 | -13 | 12 | 12
O=C(N/N=C/c1c(O)ccc2ccccc12)c1ccc(Br)o1 | 106* | -73 | -20 | 22 | 25 | 43
O=C(NCC1CCCCC1)c1cc(S(=O)(=O)N2CCOCC2)ccc1F | / | 0 | 15 | 5 | -1 | 10
CC1CC(C)CN(C(=O)CCC(=O)Nc2nnc(C(C)C)s2)C1 (stereo not given) | -2 | 10 | 10 | -17 | 9 | 13
O=c1c2ccccc2c(C=Nc2ccc(O)cc2)c(O)n1Cc1ccccc1 | 67* | 19 | 21 | -16 | 17 | 11
Cc1ccc(O)c(C2=NNC(O)(C(F)(F)F)C2)c1 (stereo not given) | 9 | 8 | 10 | -13 | 14 | 17
c1ccc(Oc2ccc(-c3ccn[nH]3)cc2)cc1 | 12 | 27 | 28 | -9 | 16 | 29
Cc1ccc2oc(=O)c3cc(C(=O)N4CCN(C)CC4)sc3c2c1 | 4 | -20 | -3 | 4 | -9 | 0
CCn1c(O)c(/C=N/N=C/c2ccccc2)c2ccc(C3=NNC(=O)CC3)cc21 | 52* | 24 | 30 | / | 14 | 22
Cn1cccc1C(=O)NCC1COc2ccccc2O1 (stereo not given) | / | 6 | 5 | / | 19 | 15
Cc1ccc2ccc(C(Nc3cccc(C(F)(F)F)c3)c3cccnc3)c(O)c2n1 (stereo not given) | 65* | 7 | -17 | 18 | 30 | 20
SMILES | SKKanGAS inh | TIM10 inh | tim10-1 inh | PfHsp90 yeast 2 | NLRP3 yeast inh | tim23-1 inh
NC(=O)C(c1ccccc1)c1ccc(C(=O)c2ccccc2)cc1 (stereo not given) | -2 | 2 | 12 | -17 | 12 | 10
CCOc1ccccc1NC(=O)C(NCC1CCCCC1)c1ccccc1 (stereo not given) | 55* | 17 | 11 | -5 | 4 | 41
Cc1ccc(NC(=O)c2cc(N3C(=O)C=CC3=O)ccc2Cl)cc1C | -10 | -1 | 21 | 110* | 5 | 14
CCCCN(CC)CCNC(=O)c1cc2cc3ccc(Cl)cc3nc2o1 | 3 | 10 | 18 | 2 | -2 | 14
Cc1ccc(C(=O)N/N=C/c2c(O)ccc3ccccc23)cn1 | 60* | 31 | 10 | -22 | 5 | 43
Cc1ccc(NS(=O)(=O)c2ccc(N3CCN(c4ccc(O)cc4)CC3)c([N+](=O)[O-])c2)c(C)c1 | 39 | -10 | -18 | 96* | 21 | 20
CN(C)/C=C/C(=O)/C=C/c1cn(-c2ncc(C(F)(F)F)cc2Cl)c2ccccc12 | 18 | 11 | 35 | 121* | 8 | 47
NS(=O)(=O)c1ccc(-c2ccc(/C=C3\SC(=S)N(C4CCS(=O)(=O)C4)C3=O)o2)cc1 (stereo not given) | 73* | 6 | 25 | -12 | 21 | 20
COc1ccc(O)c(C(=O)c2cc(SCC(=O)O)c3nc4sc5c(c4c(=O)n3c2)CCCC5)c1 | 52* | 12 | 12 | -9 | 15 | 21
Cc1cccc(N2CCN(S(=O)(=O)c3ccc(-c4ccc(=O)[nH]n4)o3)CC2)c1C | -14 | 5 | -4 | -8 | 8 | -1
O=C(/C=C/c1cccs1)NCc1ccc2c(c1)OCO2 | -2 | -14 | -19 | 3 | 26 | 29
N#CC(C#N)=NNc1ccc([N+](=O)[O-])cc1 | 86* | 38 | -2 | 7 | 36 | 20
O=c1c2c(nc3c(-c4ccc(Cl)cc4)c[nH]n13)CCC2 | 66* | -11 | -9 | -29 | 9 | 1
CCNc1nc(Oc2c(Cl)cccc2Cl)cc(C(F)(F)F)n1 | 53* | -5 | 5 | -156 | -2 | -12
O=C(Nc1ccc(Br)c2ccccc12)c1ccc2ccccc2c1O | 100* | / | / | 15 | / | /
COc1cccc(/C=C/c2ccc3cccc(O)c3n2)c1 | 98* | 15 | 17 | 103* | 6 | 22
O=C(N/N=C/c1c(O)ccc2ccccc12)Nc1ccccc1 | 93* | 14 | -3 | / | 11 | 10
O=C(NC(=S)Nc1ccccc1O)c1ccc(-c2ccc(Cl)cc2)o1 | 53* | -5 | 14 | -38 | 24 | 0
O=C(Nc1ccccc1)c1ccc(Nc2c([N+](=O)[O-])cc([N+](=O)[O-])c3ccccc23)cc1 | 2 | -19 | 18 | 18 | 8 | -16
CC(C)C1Nc2c(O)cc(Cl)c([N+](=O)[O-])c2C2C=CCC21 (stereo not given) | 79* | / | / | 110* | / | /
Cc1ccc(CSCCNC(=O)CN(c2ccccc2)S(C)(=O)=O)cc1 | -1 | -2 | 34 | -3 | 13 | 13
